Source: PubChem BioAssay (NCI)
This is part of a sample that, as a whole, favours compounds with a hit. Of some 83,000 tested, about 20% had one in any assay.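 Method: cells in 96-well plates; compound added at one concentration; 48 h incubation; percent growth measured; values under 10 scored active.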 Unmarked numbers belong to inactive results. Active and inactive are the calls of the source.

Tested on: MDA-MB-231 breast
Experiment: NCI-60 one-dose screen, 48 h (100 = growth as untreated, 0 = no growth, -100 = all killed)
Details: 10 µM unless noted

SMILES	growth
COc1cc(NCCCN=C(N)N)c2ncccc2c1	64.8%
ClCCN(CCCl)c1nc(Cl)c(C2CC(c3ccccc3)=NN2c2cc(Cl)cc(Cl)c2)s1 (stereo not drawn)	98.7%
CCCCCCCC(=O)OCC(=O)[C@]1(O)Cc2c(O)c3c(c(O)c2[C@@H](OC2CC(N)C(O)C(C)O2)C1)C(=O)c1c(OC)cccc1C3=O (stereo partly drawn)	-72.4% (active)
COC[C@@H]1C[C@@]2(C)[C@@H](CC[C@@H]3[C@@H]2CC[C@@]2(C)[C@H]3CC[C@]2(C)O)CC1=O	116%
C[C@]12CC[C@@H]3c4ccc(Oc5nc(N6CC6)nc(N6CC6)n5)cc4CC[C@H]3[C@@H]1CCC2=O	74.5%
O=C1OCC2=C1C(c1ccccc1)c1cc3c(cc1N2)OCO3 (stereo not drawn)	-1.65% (active)
CCC1(C)CC(CCNCc2ccccc2O)(c2ccc(C)cc2)CCO1 (stereo not drawn)	106%
ClCCN(CCCl)Cc1ccc(Nc2ccnc3cc(Cl)ccc23)cc1	56.3%
c1ccc(Nc2nc(-c3ccccc3)c[se]2)cc1	64.3%
CCN(CC)CCOC(=O)C(OC(C)C)(c1ccccc1)c1ccccc1	99.3%
CCCc1cc(O)c2c3c(c(=O)oc2c1)CN(C)CC3	60.4%
ClCCN(CCCl)c1ccc(/C=N/Nc2ncnc3nc[nH]c23)cc1	96.2%
CCC1(C(C)C)C(=O)NC(=S)NC1=O	114%
CC(C)(N)Cc1ccccc1	119%
CC1(C)N=C(N)N=C(N)N1c1cccc(CCCCc2ccc(Cl)c(S(=O)(=O)F)c2)c1	69.8%
COc1cc(C=C2c3ccccc3C(=O)c3ccccc32)ccc1OCCCCOc1cc2c(cc1OC)C(=O)N1CCCC1C=N2 (stereo not drawn)	-23.7% (active)
C[CH2][Sn]([Cl])([Cl])[CH2]C.Oc1ccccc1C=NCCN=Cc1ccccc1O	107%
COc1ccc(O)c(CNC(=O)CN2CCCC2=O)c1	96.5%
CCOC(=O)C(Cc1ccc(N(CCCl)CCCl)cc1)NC(=O)C(CC(C)C)NC(C)=O (stereo not drawn)	51.6%

SMILES	growth
C[C@]12CC[C@H]3[C@@H](CC[C@]4(O)C[C@@H](O[C@@H]5O[C@H](CO)[C@@H](O[C@@H]6OC[C@@H](O)[C@H](O)[C@H]6O)[C@H](O)[C@H]5O)CC[C@]34C=O)[C@@]1(O)CC[C@@H]2C1=CC(=O)OC1	42.2%
Clc1ccc2nnnn2n1	36.8%
CC1(C)N=C(N)N=C(N)N1c1ccc(CCCCc2ccc(Cl)c(S(=O)(=O)F)c2)c(Cl)c1	52.6%
CC(=O)[O][Hg][c]1c(N)c(C)cc(C)c1F	7.24% (active)
O=C(NCCN1CC1)C(=O)NCCN1CC1	99.3%
[Au+].[N-]=C=O.c1ccc(CN2[CH-]N(Cc3ccccc3)C(c3ccccc3)=C2c2ccccc2)cc1	86.4%
O=C(O)CNC(=O)C(Cl)(Cl)Cl	103%
N#C[Se]Cc1cc(-c2ccccc2)n(-c2ccc(S(N)(=O)=O)cc2)n1	-68.3% (active)
CCCCCC1(CCBr)C(=O)NC(=O)NC1=O	107%
O=C(O)C(O)C(O)C1[O][Sb]([c]2ccc([N+](=O)[O-])cc2)[O]C1CO (stereo not drawn)	99.3%
O=Cc1cn(Cc2ccc(Cl)cc2)c2ccccc12	96.1%
COc1cc(NC(C)CCCNC2CN3CCC2CC3)c2ncccc2c1 (stereo not drawn)	55.1%
Cc1ccc(C(=O)NCCCOc2ccc(N)cc2Cl)cc1S(=O)(=O)F	106%
CC(=O)OCC1O[C@@H]([S-])C(OC(C)=O)[C@H](OC(C)=O)[C@@H]1OC(C)=O.[Au+].c1ccc(CN2[CH-]N(Cc3ccccc3)C(c3ccccc3)=C2c2ccccc2)cc1	-29.4% (active)
O=C(Nc1ccc(Cl)cc1)Nc1nccs1	46.5%
Clc1ccc(COC(Cn2ccnc2)c2ccc(Cl)cc2Cl)cc1 (stereo not drawn)	57.6%
CC1CCCC(C[N+](C)(C)C)C1=O (stereo not drawn)	104%
CC(=O)/C=C/c1ccc2c(c1)OCO2	95.1%
O=C(O)c1ccc([S-])cc1.[Au+].c1ccc(CN2[CH-]N(Cc3ccccc3)C(c3ccccc3)=C2c2ccccc2)cc1	-62.5% (active)
